The list is not random: actives were taken first. Their share in the collection is about 6%.
DRD3 antagonist – blocks the human D3 dopamine receptor; P35462; D3R cells, DiscoveRx beta-arrestin luminescence, antagonist mode; stronger effect = lower value; max response, negative = inhibition, %; 360,000 compounds, 2.5% hits; AID 652054; in the data active = max response below about -50%; inconclusive = no clear call, values can overlap the other calls; note: % is set by controls: 0 for no effect and ±100 for the full control effect
Target sequence (P35462 whole entry, looked up): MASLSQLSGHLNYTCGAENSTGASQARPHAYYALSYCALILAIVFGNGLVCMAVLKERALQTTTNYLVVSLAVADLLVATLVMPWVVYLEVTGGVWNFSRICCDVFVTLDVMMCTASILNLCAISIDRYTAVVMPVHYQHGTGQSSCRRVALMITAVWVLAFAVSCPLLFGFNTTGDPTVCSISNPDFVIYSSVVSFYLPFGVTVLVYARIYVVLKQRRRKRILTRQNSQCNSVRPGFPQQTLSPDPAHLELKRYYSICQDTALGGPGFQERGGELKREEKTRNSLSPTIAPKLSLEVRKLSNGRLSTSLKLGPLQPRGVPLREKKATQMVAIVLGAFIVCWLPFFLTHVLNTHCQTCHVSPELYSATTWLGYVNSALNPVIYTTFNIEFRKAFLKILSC
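Cells expressing the human receptor were seeded at 1500 cells/well, incubated overnight at 37 degrees C in 5% CO2, then exposed to library compounds with dopamine controls for 90 minutes at 37 degrees C before luminescent detection.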
D3 ag – agonists of human D3 dopamine receptor; P35462; D3R DiscoveRx beta-arrestin cells, luminescence, 90 min; max activation, %; 410,000 compounds, 0.58% hits; AID 652048; in the data active = max activation above about 30%; note: 0% is about no effect
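Agonist mode: compounds and dopamine controls were applied to plated cells for 90 min at 37 degrees C after an overnight attachment at 1500 cells/well. Luminescent read-out followed 30 - 60 minutes at room temperature with DiscoveRx detection reagent.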
D1 PAM – human D1 dopamine receptor positive modulation | 360,000 compounds, 0.036% hits | HEK293 TREx D1 cells, calcium flux, dopamine EC20 potentiation | potentiation, % at 10 µM; in the data active = potentiation above about 30%; note: 0% is about no effect
D1 antagonist – blocks dopamine activation of the human D1 receptor; HEK293 TREx D1 cells, calcium flux, dopamine EC80; stronger effect = lower value; activity change, negative = inhibition, % at 10 µM; 360,000 compounds, 3.2% hits; in the data active = activity change below about -30%; note: % is set by controls: 0 for no effect and ±100 for the full control effect
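Tetracycline-induced HEK293 T-REx cells with force-coupled D1 receptor were loaded with a no-wash calcium dye. Compound was added after a 10 s baseline and read kinetically for 180 s; EC80 dopamine was then added and calcium flux followed another 180 s.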
D1 ag – activates the human D1 dopamine receptor. HEK293 T-REx D1 cells, calcium flux, agonist mode. activation, % at 2 µM. 360,000 compounds, 1% hits; in the data active = activation above about 30%; note: 0% is about no effect
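Inducible HEK293 T-REx D1 cells, force-coupled to calcium signalling, were plated at 4000 cells/well with tetracycline and held overnight at 30 C. After no-wash calcium dye loading, compound-evoked calcium rise over 180 s flagged agonists.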
Starred values were filed as active, the others as inactive; ? = inconclusive; nt = no result shown; ! = not active in a repeat.

SMILES	DRD3 antagonist	D3 ag	D1 PAM	D1 antagonist	D1 ag
O=C(NCCc1c[nH]c2ccccc12)c1cncc(Br)c1	0.8	-3.2	-8.3	-34.5*	10.4
CCNC(=O)C1CCCN(c2nn3cc(-c4ccc(C)cc4)nc3s2)C1 (configuration not stated)	nt	-8.0	-0.7	-0.6	-0.7
COc1ccc2c(CNCc3ccc(Cl)cc3)c(C(=O)O)n(Cc3ccccc3C)c2c1	nt	-18.7	6.2	10.8	-0.5
O=S(=O)(c1ccc(NC(=S)NCc2ccc(F)cc2)cc1)N1CCOCC1	-24.9	14.0	-12.1	-48.9*	30.3*
N#CN1CCC(NC(=O)c2ccc(C(F)(F)F)cc2)CC1	nt	nt	-5.1	-1.2	0.0
Cn1c(=O)[nH]c(=O)c2c1[nH]c(=S)n2CCCc1ccccc1	-53.7*	10.7	-0.5	5.0	1.2
CN1CCN(CCCN2c3ccccc3Sc3ccc(C(F)(F)F)cc32)CC1	-104.4*!	-14.0	-4.0	-80.5*	26.9
C[C@@H]1CN([C@H](C)CO)C(=O)Cc2cc(NS(=O)(=O)c3ccc(F)cc3)ccc2O[C@H]1CN(C)Cc1ccc(C(=O)O)cc1	-5.3	6.0	nt	nt	nt
CCCC(=O)NC1=C(Cl)C(=O)c2ccccc2C1=O	-67.7*	-28.0	nt	nt	nt
O=C(c1cccs1)N1CCCC(N2CCN(c3cccc(C(F)(F)F)c3)CC2)C1 (configuration not stated)	?	-13.8	-1.8	-8.3	1.9
COC(=O)CN1C(=O)C(C)=C(c2ccc(C)cc2)S1(=O)=O	-5.8	10.0	-6.0	-36.3*	0.8
O=[N+]([O-])c1cc(O)c2ncccc2c1	-58.3*	-16.4	-1.5	-4.0	2.7
CC1(c2nnc(-c3ccccc3)o2)CC(c2ccc([N+](=O)[O-])cc2)=NO1 (configuration not stated)	37.0	37.4*	nt	nt	nt
C[C@@H](NC(=O)c1nc[nH]c1C(=O)NCc1ccccc1)c1ccccc1	0.9	1.6	-11.6	7.0	0.6
Cc1ccc(C(NC(=O)N2CCOCC2)=C(Cl)Cl)cc1F	-19.4	-16.5	-2.0	-37.3*	-0.6
COc1cccc(CNc2ncnc3onc(C)c23)c1	nt	-3.7	-1.4	-7.8	25.0
O=C(COc1cccc2ccccc12)N/N=C/c1ccccc1OCc1ccc(C(=O)O)cc1	-21.1	5.0	1.4	-6.3	36.2*
CCC(=O)N1N=C(c2ccc(NS(=O)(=O)c3ccc(C)cc3)cc2)CC1c1ccco1 (configuration not stated)	-4.0	-1.1	nt	nt	nt
Cc1ccc(CNC(=O)Cn2ccn(-c3cc(C)cc(C)c3)c(=O)c2=O)cc1	nt	-0.4	-2.7	6.9	-0.2
CC(=O)N1CCCc2cc(S(=O)(=O)N(C)CC(=O)Nc3cccc(Cl)c3C)ccc21	nt	1.7	-3.7	12.2	5.0
O=C(Nc1ccc2oc(-c3ccccc3F)nc2c1)c1ccccc1Cl	nt	4.0	-2.5	-48.5*	4.3
Cc1cc(C)c2c(=O)n(CC(=O)Nc3ccc(Br)c(C)c3)sc2n1	-27.4	-0.1	-20.9	-49.0*	17.3
Clc1ccc2nc3c4ccccc4cnn3c2c1	-5.7	-6.8	-8.8	-4.8	0.7

High-throughput results (PubChem)
